Screening results: PubChem BioAssay, National Center for Advancing Translational Sciences (NCATS)
Only some compounds are listed: those with a hit (about 6.6% of all), similar ones and a draw of the others.
KB-V1 cytotox: kills drug-selected multidrug resistant KB-V1 cells | Potency, µM (titrated, usually from 46.1 µM), most hits filed as cytotoxic | KB-V1 MDR cells viability, CellTiter-Glo, 72 h | 400,000 tested, 3.4% active; also: % is scaled to controls: 0 for no effect and ±100 for the full control effect; nearly all actives have a fitted effect of over 60% in size
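Readout: CellTiter-Glo luminescence, 10 min after addition. Cells: KB-V1 MDR subline, 72 h at 37 degrees C with compound. Analysis: corrected, normalized data fitted to concentration-effect curves.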
KB-3-1 tox: KB-3-1 parental cell cytotoxicity; KB-3-1 viability, CellTiter-Glo ATP luminescence, 72 h; Potency, µM (highest dose often 46.1 µM), actives largely listed as cytotoxic; 400,000 tested, 1.4% active; AID 1347075; also: % is scaled to controls: 0 for no effect and ±100 for the full control effect; nearly all actives have a fitted effect of over 60% in size
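Multi-concentration cytotoxicity screen in KB-3-1 cells grown in DMEM lacking phenol red with 10% FBS. After 72 h at 37 °C with compound, ATP-dependent luminescence was recorded.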
HT1080 IDH1KD tx: HT-1080 IDH1 knockdown cell toxicity (counter line); HT-1080 IDH1 knockdown viability, ATP luminescence, 48 h; Potency, µM (series often up to 46.1 µM), without a hit: at the highest dose activity, negative = toxicity, hits mostly cytotoxic; 360,000 tested, 2% active; AID 686971;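 also: 0% = DMSO wells and -100% = cell-free medium wells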
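Viability of IDH1-knockdown HT-1080 fibrosarcoma cells was assessed by CellTiter-Glo after 48 h at 37 °C with titrated compound; concentration-effect curves were classified by fit quality and response size.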
HepG2 viability: counter-screen for TGF-b inhibitors: cytotoxicity in HepG2 cells | HepG2 CAGA-GFP viability, ATP luminescence, 18 h | Potency, µM (top dose mostly 46.1 µM), without a hit: at the highest dose activity change, negative = cytotoxicity, actives largely listed as cytotoxic | 410,000 tested, 0.76% active | AID 588856
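CellTiter-Glo luminescence gave cytotoxicity after 18 hours at 37 degrees C. The cells were HepG2 CAGA-GFP in 1% FBS DMEM, stimulated with 500 pg/mL TGF-beta after compound addition. %Activity was normalised to no-cell wells (complete cell-killing) and DMSO (no toxicity), and curves were fitted and classified.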
TGFb inhibitor: TGF-b pathway inhibition; HepG2 CAGA-GFP TGF-b/SMAD3 reporter, GFP fluorescence, 18 h; TGF-beta stimulated, 500 pg/mL final; 410,000 tested, 1.2% active; Potency, µM (highest dose often 46.1 µM), for the others: top-dose activity, negative = inhibition, usual class: inhibitors; also: % is scaled to controls: 0 for no effect and ±100 for the full control effect; nearly all actives have a fitted effect of over 65% in size
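HEPG2 CAGA-GFP cells (1000/well, DMEM with 1% FBS) were pre-incubated 2 h at 37 degrees C, given compound by pin tool, then stimulated with TGF-beta at 500 pg/mL final for 18 h before per-cell GFP fluorescence imaging.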
HT1080-NT tox: kills 2HG-producing HT-1080-NT fibrosarcoma cells; HT-1080-NT fibrosarcoma viability, CellTiter-Glo ATP luminescence, 48 h; Potency, µM (series often up to 46.1 µM), without a hit: at the top dose activity, negative = less viability, hits mostly cytotoxic; 360,000 tested, 1.6% active; AID 686970;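 also: NT is the 2HG producing partner of a matched IDH1 knockdown line; 0% = DMSO-treated cells and -100% = media-only wells without cells; nearly all actives have a fitted effect of over 55% in size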
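Viability by CellTiter-Glo luminescence after 48 h compound exposure at 37C of HT-1080-NT cells (750/well, RPMI, 5% FBS). % activity scaled between DMSO wells and medium-only wells, then curve-fitted and categorized by curve class.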
The depositor's hits bear a star; i = inactive; ? = inconclusive; · = not tested or not shown. Calls follow the shape of the dose curve; as a rule, active = well fitted curve in the direction sought with a large enough effect; inconclusive = small, poorly fitted or top-dose-only effect, or another doubt; inactive = no such curve, though single readings can be large; an effect the other way counts as inactive or inconclusive. Potency is read from the fitted curve at half-maximal effect.

SMILES | KB-V1 cytotox | KB-3-1 tox | HT1080 IDH1KD tx | HepG2 viability | TGFb inhibitor | HT1080-NT tox
CC[C@@H](C)[C@H](CN[C@H](CNC)C(C)C)NC[C@@H](C)c1ccc(CC(C)C)cc1 | i | ? | ? | -111% | ? | ?
CCOc1ccc(-c2nn3c(-c4cc(-c5ccccc5)n[nH]4)nnc3s2)cc1 | i | ? | · | -13% | -8% | ·
COc1cc(CNC2CCCCCCC2)cc(Br)c1OCC#N | 23µM* | i | ? | -55% | -29% | -12%
CC1CCN(Cc2c(C(=O)N/N=C/c3cc(Br)ccc3O)nnn2-c2nonc2N)CC1 | ? | ? | 2.3µM* | -48% | ? | 3.7µM*
CC(=O)Nc1ccc(S(=O)(=O)N(CC(=O)O)Cc2ccccc2)cc1 | i | i | 19% | 5% | -11% | 13%
CCC(C)n1c(NC(=O)c2ccccc2)c(C#N)c2nc3ccccc3nc21 (configuration not stated) | ? | ? | 16µM* | 8% | ? | 18µM*
COc1ccc(OC)c(CNC(=O)c2cc3ccc4cccnc4c3[nH]2)c1 | i | i | · | -46% | ? | ·
CNc1ccc(/C=C2\C=Cc3ccccc32)cc1Cl | ? | ? | · | -22% | ? | ·
O=C(COC(=O)CNC(=O)c1ccccc1)Nc1ccc(Cl)cn1 | i | i | 6% | 17% | -1% | 6%
O=C(CN1CCN(S(=O)(=O)c2ccc(F)c(Cl)c2)CC1)N1CCc2ccccc2C1 | 9.2µM* | i | -2% | -7% | ? | -1%
CCCOc1ccc(/C=N/Nc2cccc([N+](=O)[O-])c2)c(O)c1 | i | ? | 13µM* | -27% | ? | 15µM*
CN(C)CC/C=C1\c2ccc(F)cc2Sc2cc(F)c(Cl)cc21 | i | i | ? | 18µM* | ? | ?
Cc1[nH]n(-c2ccc(Br)cc2)c(=O)c1/C=N/NC(=O)c1ccccc1 | 1.3µM* | 7.3µM* | ? | -42% | 3.5µM* | ?
O=C(Nc1ccc2nc3n(c(=O)c2c1)CCCCC3)c1cc([N+](=O)[O-])ccc1F | i | ? | ? | 13µM* | ? | ?
CC(Oc1cc(Cl)ccc1Cl)C(=O)N/N=C\c1ccnn1C (configuration not stated) | 18µM* | i | 11% | 0% | -2% | 7%
COc1ccc(N2CCN(C(CNC(=O)C(=O)NCCC3=CCCCC3)c3ccco3)CC2)cc1 (configuration not stated) | 2.6µM* | i | 0% | 15% | 1% | -1%
O=C(C1CCCN(c2ncnc3c2nc2n3CCCCC2)C1)N1CCN(c2cccc(Cl)c2)CC1 (configuration not stated) | 23µM* | ? | ? | -38% | 11µM* | ?
Cc1cc(C)nc(NC(=O)/C=C/c2ccccc2Cl)n1 | i | i | 8% | 1% | -6% | 17%
COc1ccc(-c2noc(CSc3nc4ccccc4[nH]3)n2)cc1 | ? | ? | · | -29% | 0% | ·
Cc1ccc(NC(=O)CN2C(=O)COc3ccc(C)cc32)nc1 | 15µM* | i | -3% | 6% | -9% | 11%
O=C(Cn1ncc(Cl)c(Cl)c1=O)NC(=O)NC1CCCCC1 | ? | ? | 6.5µM* | -52% | ? | ?
O=C(CCN1C(=O)/C(=C/c2ccccc2)SC1=S)N1CCCCCC1 | ? | ? | -6% | -10% | -5% | -2%
Nc1ccc(/C=C/c2cc(Cl)nc3ccccc23)cc1 | ? | ? | · | -26% | -6% | ·
CN(C)c1ccc(/C=C/c2cc3ccccc3c[n+]2C)cc1 | i | 0.82µM* | · | -27% | 10µM* | ·
CO/N=C\CC(=O)Nc1ccc(Cl)cc1Cl | 5.8µM* | ? | 8.2µM* | 1% | -16% | ?
SMILES | KB-V1 cytotox | KB-3-1 tox | HT1080 IDH1KD tx | HepG2 viability | TGFb inhibitor | HT1080-NT tox
CCCCNC(=O)[C@@H]1CC=C[C@@H]2CCN(Cc3ccccc3)C(=O)[C@@H]21 | i | i | · | -4% | -4% | ·
COc1ccc(NC(=O)OCCn2c([N+](=O)[O-])cnc2C)cc1 | i | ? | 24% | -2% | -5% | ?
COc1ccccc1OCC(=O)N/N=C/C=C/c1ccc([N+](=O)[O-])o1 | 16µM* | ? | ? | -76% | 10µM* | -6%
Cc1ccc(-n2nc(C)c3c(C)cc(=O)n(CC(=O)NC(C)c4ccccc4)c32)cc1 (configuration not stated) | i | i | · | 3% | 3% | ·
CCCCC1(CO)C(=O)N(c2ccccc2)N(c2ccccc2)C1=O | i | i | -12% | -25% | -13% | -7%
COc1cccc(-c2ccc(NC(=O)C3CCCN(Cc4cnn(C)c4C)C3)cc2)c1 (configuration not stated) | i | i | ? | -23% | -3% | ?
CCn1cc(C(=O)NCc2ccc(Cl)cc2)c(=O)c2cc(S(=O)(=O)N(C)C)ccc21 | 15µM* | i | 0% | -40% | -12% | -6%
Cc1ccc2nc3sc(C(=O)Nc4ccc(F)cc4)cc3cc2c1 | i | i | · | 1% | 3% | ·
COc1ccc(Cl)c2sc(N(CCN(C)C)C(=O)CCS(=O)(=O)c3ccc(C)cc3)nc12 | i | i | -19% | -31% | ? | ?
COc1ccc(N(Cc2cccs2)C(=O)c2ccc(Br)o2)cc1 | i | i | · | -4% | -50% | ·
CC1CN(c2ccc([N+](=O)[O-])c(NCCOc3ccc(Cl)cc3)c2)CC(C)N1 (configuration not stated) | i | i | ? | 14µM* | ? | ?
CCOc1ccc(NC(=O)c2cc3c(C)nc4ccccc4c3o2)cc1 | i | ? | ? | -3% | -12% | ?
COC(=O)c1ccccc1NC(=O)C1=CC(c2ccc(C)cc2)=NS(=O)(=O)N1C | i | i | · | -19% | -33% | ·
